In PubChem BioAssay (NCATS) one finds activation, Potency and outcome data, which are given here for 40 molecules.

The structures appear in SMILES notation. Inconclusive results are not listed. Entries that show only a call come without a potency. A number with no mark means an inactive call. Active and inactive are the calls of the source. Calls come from the whole dose curve; as a rule, active = well fitted curve in the direction sought with a large enough effect; inconclusive = small, poorly fitted or top-dose-only effect, or another doubt; inactive = no such curve, though single readings can be large; an effect the other way counts as inactive or inconclusive.

Rap guanine nucleotide exchange factor 4 (Homo sapiens), sequence (Q8WZA2 whole entry, looked up): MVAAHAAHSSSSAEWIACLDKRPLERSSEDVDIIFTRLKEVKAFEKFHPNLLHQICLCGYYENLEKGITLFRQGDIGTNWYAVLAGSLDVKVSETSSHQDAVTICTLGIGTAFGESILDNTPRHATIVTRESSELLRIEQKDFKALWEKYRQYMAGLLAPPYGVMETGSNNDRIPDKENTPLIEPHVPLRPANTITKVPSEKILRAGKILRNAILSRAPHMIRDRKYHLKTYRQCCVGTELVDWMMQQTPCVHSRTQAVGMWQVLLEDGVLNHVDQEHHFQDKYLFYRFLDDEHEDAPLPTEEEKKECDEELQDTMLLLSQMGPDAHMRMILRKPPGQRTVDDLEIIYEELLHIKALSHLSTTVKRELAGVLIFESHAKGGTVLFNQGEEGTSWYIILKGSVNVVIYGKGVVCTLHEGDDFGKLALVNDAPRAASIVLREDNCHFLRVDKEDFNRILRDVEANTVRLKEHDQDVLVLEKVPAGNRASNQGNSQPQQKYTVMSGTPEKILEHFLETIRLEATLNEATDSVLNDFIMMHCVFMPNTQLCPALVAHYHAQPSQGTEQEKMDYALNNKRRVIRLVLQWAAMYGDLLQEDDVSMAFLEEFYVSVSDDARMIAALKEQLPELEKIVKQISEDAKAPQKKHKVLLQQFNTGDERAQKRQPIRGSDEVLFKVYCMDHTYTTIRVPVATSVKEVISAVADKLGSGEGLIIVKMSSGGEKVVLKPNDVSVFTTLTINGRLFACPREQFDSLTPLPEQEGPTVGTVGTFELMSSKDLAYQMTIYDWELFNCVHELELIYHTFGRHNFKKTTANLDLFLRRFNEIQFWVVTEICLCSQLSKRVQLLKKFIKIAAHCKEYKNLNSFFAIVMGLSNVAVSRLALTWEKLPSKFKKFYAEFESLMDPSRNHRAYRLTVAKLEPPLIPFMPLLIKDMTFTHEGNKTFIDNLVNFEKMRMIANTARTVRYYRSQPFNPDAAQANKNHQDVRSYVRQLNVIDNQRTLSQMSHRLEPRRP

The first test concerns the target Rap guanine nucleotide exchange factor 4 (Homo sapiens) (UniProt Q8WZA2). The experiment in a line: Confirmatory qHTS for agonist of cAMP-regulated guanine nucleotide exchange factor 4 (EPAC2) (AID 1645884).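 Note: nucleotide exchange releases bodipy-GDP from Rap1 and this lowers its fluorescence; nearly all actives have a fitted effect of over 65% in size.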 The note with it: EPAC2 GEF activity, Rap1B-BODIPY-GDP fluorescence; series mostly up to 154 µM. On the technique in general: In qHTS, concentration-response curves come from the screen itself.
As to `COc1cc2c(c(OC)c1OC)C(c1ccc3c(c1)OCO3)CC(=O)O2` (configuration not stated), the activation is 4.62% [at 17.1 µM, percent relative to cAMP agonist control].
Regarding `COc1cccc(C(=O)NC(=S)N2c3ccccc3CC2C)c1OC` (configuration not stated), the activation is 5.75% [at 17.1 µM, percent relative to cAMP agonist control].
For `CCc1nnc(NS(=O)(=O)c2ccc(NC(=S)NC(=O)c3ccc(Br)cc3)cc2)s1`, the Potency result is “inactive”.
On the same count and under the same terms, the entry for `CC(C)Oc1nc(-c2ccccc2Cl)nc2ccccc12` is “inactive”.
For `CCOC(=O)N1CCN(C(=O)C(C)(C)Oc2ccc(Cl)cc2)CC1`, the activation is 3.62% [at 17.1 µM, percent relative to cAMP agonist control].
`COc1ccc(-n2c(SCC(=O)Nc3ccccc3OC)nc(O)cc2=O)cc1`: the activation is 4.67% [at 17.1 µM, percent relative to cAMP agonist control].
Still for that read-out and setting: the figure for `CCOc1ccc2nc(S(=O)(=O)NC(=O)C3(C)CCN3C(=O)CCc3cccs3)sc2c1` (configuration not stated) is 5.68% [at 17.1 µM, percent relative to cAMP agonist control].

For a further test the target is unchanged. The experiment in a line: Confirmatory qHTS for antagonist of cAMP-regulated guanine nucleotide exchange factor 4 (EPAC2) (AID 1645885). Note: nearly all actives have a fitted effect of over 25% in size. Note: potency is the fitted concentration of half-maximal effect. Conditions: EPAC2 Rap1B-BODIPY-GDP exchange fluorescence, biochemical; series mostly up to 12.7 µM.
`O=C(CSc1nccn1C1CCCC1)Nc1cc(C(F)(F)F)ccc1Cl`: the Potency entry was “inactive”.
For `COc1cc(NC(=O)CCc2c(C)nc3c4c(C)cc(C)nc4nn3c2C)cc(OC)c1`, the Potency entry was “inactive”.
Still for that read-out and setting: the value for `COC(=O)c1ccccc1NC(=O)c1nn(-c2ccc(OC)cc2)c(=O)c2c1c1ccccc1n2C` was “inactive”; that for `Cc1ccc(S(=O)(=O)CCC(=O)Nc2sccc2C#N)cc1` was “inactive”; that for `COc1cnc(-c2ccccc2)c(-c2ccccc2)n1` was “inactive”.
Still for that read-out and setting: the value for `COc1ccc(C(=O)Nc2cccc(/C=C(/CCC(=O)O)c3nc4ccccc4s3)c2)cc1` was “inactive”.
The same measure, in the same setting: the entry for `O=C(Nc1nc2ccc(Cl)cc2s1)C1CCCO1` (configuration not stated) is “inactive”.
`O=C(c1ccco1)N(Cc1cccs1)c1ccc(F)cc1`: the Potency result is “inactive”.
For the molecule `CCN1C(=O)/C(=C/c2ccc(OCc3ccc(C(=O)O)cc3)c(Cl)c2)NC1=S`, the Potency result is “inactive”.
The same measure, in the same setting: the figure for `O=C(COC(=O)Cc1c(Cl)cccc1Cl)NCC1CCCO1` (configuration not stated) is 75.7 µM (active); for `C/C(CC(=O)Nc1ccc(Cl)c(C(F)(F)F)c1)=N\NC(=O)c1cnccn1` it is “inactive”.
On to `O=C(O)C1CC(=O)N(c2ccc(OCc3c(F)cccc3Cl)cc2)C1` (configuration not stated), for which the Potency result was “inactive”.
Still for that read-out and setting: the value for `CC1Cc2nc(SCC(=O)N3CCCc4ccccc43)n(C)c(=O)c2S1` (configuration not stated) was “inactive”; that for `CC1CCC/C(=C\Nc2ccc(O)cc2)C1=O` (configuration not stated) was “inactive”.
Same read-out and setting: the entry for `O=C1COc2ccc(C(=O)COC(=O)c3ccc([N+](=O)[O-])cc3Cl)cc2N1` is “inactive”; for `Cc1ccccc1NC1c2ccccc2C(=O)N1Cc1ccco1` (configuration not stated) it is “inactive”.
Still for that read-out and setting: the value for `Cn1cccc1/C=C1\CCC/C(=C\c2cccn2C)C1=O` was 75.7 µM (active); that for `COc1ccc2nc3oc(C(=O)Nc4cccc(C(F)(F)F)c4)cc3cc2c1` was “inactive”.
Consider `COc1ccc(NC(=O)CCCSc2nc(-c3ccco3)cc(C(F)(F)F)n2)cc1`, for which the Potency entry is “inactive”.
On the same count and under the same terms, the entry for `CCc1cc2c(=O)c(-c3nc4ccccc4n3C)coc2c(CN2CCCCC2C)c1O` (configuration not stated) is “inactive”; for `NC(=O)c1ccsc1NC(=O)CS(=O)(=O)c1ccc(F)cc1` it is “inactive”; for `CCOc1cnc(-c2c(-c3c(Cl)cccc3Cl)noc2C)o1` it is “inactive”.
On the same count and under the same terms, the entry for `O=C(NCc1ccc(F)cc1)C(c1cccnc1)N(C(=O)c1csnn1)c1ccccc1` (configuration not stated) is “inactive”; for `COc1ccc(C2CC(c3ccccc3OC(C)=O)=NN2C(C)=O)cc1` (configuration not stated) it is “inactive”.
On to `Cc1cc(C)cc(OCCSc2nc(-c3ccc(C(C)(C)C)cc3)nc3cc(=O)[nH]n23)c1`, for which the outcome was “inactive [at 12.7 µM]”.
`COc1ccc(/C(N)=N/OC(=O)c2ccc(C)c([N+](=O)[O-])c2)cc1`: the Potency entry was “inactive”.
For `CCCCn1nnc(NC(=O)c2ccco2)n1`, the Potency entry is “inactive”.
On the same count and under the same terms, the value for `CCCSc1nc(C)cc(C)c1S(=O)(=O)c1ccccc1C` was “inactive”.
Regarding `O=C(NCc1ccco1)c1sc(=S)n2c1[nH]c(=O)c1ccccc12`, the Potency entry was “inactive”.
On the same count and under the same terms, the entry for `COc1cccc(OC)c1C(=O)NC(=S)NNC(=O)[C@H]1C[C@@H]1c1ccccc1` is “inactive”; for `COc1ccc(CCNC2CC(=O)N(CCc3ccc(OC)c(OC)c3)C2=O)cc1` (configuration not stated) it is “inactive”.
Same read-out and setting: the value for `CSc1ccccc1C(=O)Nc1ccc(C)cc1C` was “inactive”; that for `Cc1ccc(-n2nnnc2SCC(=O)NCC2(N3CCOCC3)CCCCC2)cc1` was “inactive”.
On the same count and under the same terms, the entry for `COc1cc2c(c(OC)c1OC)C(c1ccc3c(c1)OCO3)CC(=O)O2` (configuration not stated) is “inactive”; for `COc1cccc(C(=O)NC(=S)N2c3ccccc3CC2C)c1OC` (configuration not stated) it is “inactive”; for `CCc1nnc(NS(=O)(=O)c2ccc(NC(=S)NC(=O)c3ccc(Br)cc3)cc2)s1` it is 75.7 µM (active).
Take `CC(C)Oc1nc(-c2ccccc2Cl)nc2ccccc12`: the Potency result is “inactive”.
Turning to `CCOC(=O)N1CCN(C(=O)C(C)(C)Oc2ccc(Cl)cc2)CC1`, the Potency is 0.239 µM (active).
On the same count and under the same terms, the value for `COc1ccc(-n2c(SCC(=O)Nc3ccccc3OC)nc(O)cc2=O)cc1` was “inactive”; that for `CCOc1ccc2nc(S(=O)(=O)NC(=O)C3(C)CCN3C(=O)CCc3cccs3)sc2c1` (configuration not stated) was “inactive”.
